Data reported in ChEMBL document CHEMBL3988442, “University of Dundee, Small-Polar-MMV Screening Library” (2021).
“And” between values parts separate entries of the source, which are not always exact repeats. Equal entries are not always repeated. The whole screen tested about 34,000 compounds, of which about 290 (0.85%) showed an effect of 50% or more. Only a selection was taken, and strong results are over-represented in it overall.

System: Plasmodium falciparum
Test: Plasmodium falciparum sporozoite viability assay
Assay type: functional, organism-based
Parameters: scale not given: in the data most compounds retested in dose-response had high values

Compound	Percent Effect	Percent Effect (10 mM as filed; unlikely as a test dose)
CNc1cc(C)nc(N2C[C@H](C3CC3)[C@@H](N)C2)n1	–	11.54% and 8.166% and -2.157%
c1coc(-c2noc(CN3CCc4c(ncn4C4CC4)C3)n2)c1	–	9.104% and 3.38%
Cc1ncsc1C(=O)NCc1ccnc(OCC(F)(F)F)c1	6.389%	–
O=C(O)C(F)(F)F.O=C1COC2(CCN(Cc3ccoc3)CC2)CN1c1ccsc1	-2.422%	–
Cl.Clc1ccc(-c2ccc(C3CNCCO3)nc2)cc1 (stereo not drawn)	–	88.25% and 80.55% and 85.69%
CCc1cnc(N2CCc3cc(C(=O)NC)c(N(C)C)nc3CC2)nc1.O=C(O)C(F)(F)F	0.8439%	–
Cc1cccc(-c2noc(CN3CCOCC3C)n2)c1 (stereo not drawn)	5.079%	–
Cc1cccc(CN2CCn3c(COc4ncccn4)nnc3C2)n1	-3.893%	–
CN1C[C@@H](C(=O)N2CCOCC2)[C@@]2(CCc3ccccc3C(=O)N2)C1	-1.963%	–
CCc1n[nH]c(C2CN(C(=O)c3ccnc(C)n3)CCO2)n1 (stereo not drawn)	-2.148%	–
Cc1cc(C)n(CC2CN(Cc3nc4ccccc4s3)CCO2)n1 (stereo not drawn)	–	66.96% and 52.93% and 45.91%
CC(C)c1ncc2c(n1)CN(Cc1nc(-c3ccsc3)no1)CC2	18.76%	–
Cl.Cn1cc([C@@H]2CN(S(=O)(=O)c3cccs3)C[C@H]2N)c2ccncc21	-0.5895%	–
CC(C)[C@H](NS(C)(=O)=O)C(=O)NCc1cc(-c2ccccc2)n[nH]1	-6.181%	–
Cc1cc(CN2CCN(C(=O)CCCc3nc(C(C)C)no3)CC2)on1	13.41%	–
Cc1nc(C(NC(=O)c2cc(C(C)C)[nH]n2)c2ccccc2)n[nH]1 (stereo not drawn)	1.665%	–
CC(C)c1nnc(NC(=O)NC2CCN(Cc3ccccc3)C2)s1 (stereo not drawn)	14.49%	–
Cc1nccn1C1CCCN(C(=O)CCCNc2ncccn2)C1 (stereo not drawn)	3.922%	–
CN(C)C(=O)c1sc2ncccc2c1C1CNCCO1.Cl (stereo not drawn)	-1.679%	–
Cc1cc(CN2CCOC(Cn3nc(C)cc3C)C2)on1 (stereo not drawn)	2.612%	–
O=C(CCOc1ccccc1F)N1CCC(O)CC1	–	-2.056% and -15.58% and -4.248%

Compound	Percent Effect	Percent Effect (10 mM as filed; unlikely as a test dose)
CN(C)CCO[C@H]1CN(Cc2ccco2)[C@@H]2COC[C@H]12.O=C(O)C(F)(F)F.O=C(O)C(F)(F)F	12.07%	–
c1cnc(-c2nc(CN3CCCC(N4CCCC4)C3)cs2)nc1 (stereo not drawn)	5.451%	–
c1ccc(-c2noc(CCCN3CCCC3Cn3cncn3)n2)cc1 (stereo not drawn)	–	40.22% and 41.76% and 47.25%
Cc1nn(C)cc1-c1cncn1CCc1ccc2c(c1)OCCO2.Cl	–	35.23% and 54.6% and 46.78%
Cc1cc(C(=O)N2CCN(c3ncc4c(n3)CCOC4)CC2)sc1C	-7.443%	–
Cl.Cn1ccnc1CNC(=O)c1cnc(C2CCNCC2)cn1	2.787%	–
CCC(=O)N1CCCC(C(=O)c2cnn(-c3ccc(F)cc3)c2N)C1 (stereo not drawn)	–	46.01% and 80.8% and 57.02%
Cc1ccc(-c2nccn2-c2ccc(OC3CCN(C)CC3)cc2)o1	–	49.42% and 35.94%
O=C(Cc1ccc(F)cc1)N1CCn2c(Cn3cncn3)cnc2C1	8.505%	–
COCC(NC(=O)c1cn2ccsc2n1)c1ccnn1C (stereo not drawn)	0.7162%	–
CCOCc1nn(CC2CC2)c2c1CN(Cc1cccs1)CC2.O=C(O)C(F)(F)F.O=C(O)C(F)(F)F	6.48%	–
NC(=O)C1CCN(Cc2csc(-c3ncccn3)n2)CC1	–	-22.27% and -16.43% and -15.46%
OC[C@@H]1CCCN1c1ccc(-c2nc(CCc3ccccc3)no2)cn1	-12.02%	–
Cc1nccn1CC1CCCN1S(=O)(=O)Cc1ccc(F)cc1 (stereo not drawn)	5.478%	–
COCC(=O)N1CC(c2ccnc(Nc3ccc(C)cn3)n2)C1	–	0.1159% and 3.964% and -12.15%
CC(=O)N1CC[C@H]2OCC[C@@]2(C(=O)NCCc2ccccn2)C1.O=C(O)C(F)(F)F	-10.77%	–
O=C(O)c1cc(S(=O)(=O)Nc2ccc(F)c(Cl)c2)cc2c1OCCO2	12.45%	–
O=c1cc(N2CCOCC2)cnn1CCc1ccc(F)cc1	–	-2.466% and -5.477%
NC(=O)c1nc2c(s1)CCN(C(=O)Nc1ccccc1)CC2	13.34%	–
CC(C)c1n[nH]c(C(=O)Nc2ccnn2C(C)C)c1Br	–	92.02% and 87.97% and 88.19%
CN(C)c1ncc(-c2ccc(F)cc2)c(C2CNCCO2)n1.Cl (stereo not drawn)	8.117%	–

Compound	Percent Effect	Percent Effect (10 mM as filed; unlikely as a test dose)
CN(Cc1noc(C2CC2)n1)C1CCN(Cc2ccccc2C#N)C1 (stereo not drawn)	5.942%	–
Cc1noc(C)c1CC(=O)N[C@@H]1CC[C@@H](Oc2ccccc2)[C@@H]1O	3.978%	–
CCc1nc(CN2CCCN(Cc3cnn(C)c3)CC2)no1	-9.563%	–
CNc1cc(C)nc(N2C[C@@H](C(=O)O)[C@H](C3CC3)C2)n1	–	73.63% and 80.29% and 69.7%
CC(C)(C)n1ncc2c1CCCC2NCc1cccc2c1OCCO2 (stereo not drawn)	–	39.28% and 33.56% and 65.68%
c1cnc(-c2nc(CN3CCN(CC4CC4)CC3)cs2)nc1	–	84.72% and 73.85% and 60.32%
Cl.O=C(NCC(F)F)c1cnc(C2CCCN2)cn1 (stereo not drawn)	6.016%	–
Cl.O=C(Nc1ccccn1)c1cncc(C2CCNCC2)n1	-0.4476%	–
CC1CCc2nn(CCNC(=O)Cc3ccccc3F)c(=O)cc2C1 (stereo not drawn)	–	-25.04% and -6.135% and -21.75%
Cc1nn(C)c(C)c1-c1cnc(C2CCCN(C)C2)cn1 (stereo not drawn)	–	-21.75% and -20.87% and 0.3933%
CCCn1cc(NC(=O)c2ccc(S(C)(=O)=O)cc2)ccc1=O	-6.389%	–
CC(Cn1cccn1)NC(=O)NCCc1cccnc1 (stereo not drawn)	12%	–
CC(C)(C)n1ncc2c1CCCC2NCc1ccc2c(c1)OCCO2 (stereo not drawn)	–	101% and 99.54%
COCCn1ccc2c(C(=O)Nc3nc4c(s3)CCC4)cccc21	–	69.11% and 95.7% and 86.17%
CCN1CCN(C(C)CNC(=O)Nc2nnc(C)s2)CC1 (stereo not drawn)	-9.257%	–
CC(C)c1n[nH]c(C(=O)Nc2ccccn2)c1Br	–	107.3% and 96.92% and 105.3%
c1csc(-c2nc(CN3CCOC(Cn4cccn4)C3)cs2)c1 (stereo not drawn)	3.015%	–
Cc1ncccc1NC(=O)[C@@H]1CCO[C@@H]2CCN(c3ccncn3)C[C@H]21	1.798%	–
CC(C)(CO)NCc1ccc(OCc2ccc3c(c2)OCCO3)cc1.Cl	–	25.27% and 55.16%
Cc1cnn(CCC(=O)NS(=O)(=O)N2CCc3ccccc32)c1	–	-13.26% and -21.53% and -23.4%
Cc1nn(C)cc1C(=O)N1CCC(C(=O)c2nc3ccccc3s2)CC1	4.427%	–
